# Records with an inconclusive call do not appear. The source made the active and inactive calls. Calls come from the whole dose curve; as a rule, active = well fitted inhibition curve with a large enough effect; inconclusive = small, poorly fitted or top-dose-only effect; inactive = flat fitted curve, though single readings scatter.
# Legend:
# KB-3-1 = assay: Cytotoxic Profiling of Annotated Libraries Using Quantitative High-Throughput Screening (AID 1296008); conditions: Five cell lines viability, CellTiter-Glo ATP luminescence, 48-72 h; max response: hits give low values; for max response: % is set by controls: 0 for no effect and ±100 for the full control effect
# How it was run: (§1)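 Cytotoxicity was measured as CellTiter-Glo ATP luminescence, read after 10 min at room temperature. Compound treatment of the cells lasted 48 or 72 hr at 37 degrees Celsius in a qHTS format.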
# NIH3T3 = assay: as above; conditions: Five cell lines viability, CellTiter-Glo ATP luminescence, 48-72 h; max response: hits give low values
# How it was run: as §1
# HEK293T = assay: qHTS assay to identify novel small-molecules to repurpose for Merkel cell carcinoma treatment (AID 1296009); conditions: MCC and control cell lines, CellTiter-Glo viability, 72 h; at 44.8 µM (top of the series) unless noted
# How it was run: (§2)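 72 hr, 37 degree celsius; NPC 8-pt / MIPE 11-pt dose response; compound pinned in DMSO; CellTiter-Glo, 10 min RT, luminescence; normalized to no-cell and DMSO controls.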
# HACAT = assay: as above; conditions: MCC and control cell lines, CellTiter-Glo viability, 72 h; series mostly up to 44.8 µM
# How it was run: as §2
# Note: nearly all actives have a fitted effect of over 60% in size.
# Potency is the fitted concentration of half-maximal effect.
structure (smiles),measurement,setting,value
CN(C)C/C=C/C(=O)Nc1cccc(C(=O)Nc2ccc(Nc3nccc(-c4cccnc4)n3)cc2)c1,Potency,KB-3-1,3.66 µM (active)
same,Potency,NIH3T3,10.3 µM (active)
CN1CCN(Cc2ccc(-c3cnc4[nH]cc(-c5ccc6[nH]ccc6c5)c4c3)cc2)CC1,Potency,KB-3-1,9.2 µM (active)
same,Potency,NIH3T3,14.6 µM (active)
N[C@@]1(C(=O)O)CC[C@H]2[C@H](C(=O)O)[C@H]21,max response,KB-3-1,2.99% (inactive)
same,max response,NIH3T3,4.48% (inactive)
CC(C)Oc1ccc(C(=O)NC(CNC(=O)CN(C)C)Cc2ccc(-c3cn4cccc(C(C)O)c4n3)cc2)cc1Cl (stereo not given),Potency,KB-3-1,0.146 µM (active)
same,max response,NIH3T3,-19.5% (inactive)
CCO[C@@H]1OC(=O)C[C@@H]1NC(=O)[C@@H]1CCCN1C(=O)[C@@H](NC(=O)c1ccc(N)c(Cl)c1)C(C)(C)C,max response,KB-3-1,2.91% (inactive)
same,max response,NIH3T3,-4.45% (inactive)
Cc1cc(Nc2cc(N3CCN(C)CC3)nc(/C=C/c3ccccc3)n2)n[nH]1,Potency,KB-3-1,1.16 µM (active)
same,Potency,NIH3T3,2.31 µM (active)
O=C1CSc2ccccc2N1Cc1cccc(C(F)(F)F)c1,max response,KB-3-1,-14% (inactive)
same,max response,NIH3T3,4.03% (inactive)
CC(C)C[C@H](CC(=O)NO)C(=O)N[C@@H](Cc1ccc2ccccc2c1)C(=O)N[C@@H](C)C(=O)NCCN,max response,KB-3-1,7.03% (inactive)
same,max response,NIH3T3,-2.62% (inactive)
O=C(O)c1ccc(OC2OC(CO)C(O)C(O)C2O)cc1 (stereo not given),max response,KB-3-1,6.64% (inactive)
same,max response,NIH3T3,1.85% (inactive)
CCCCc1nc2cc(/C=C/C(=O)NO)ccc2n1CCN(CC)CC,Potency,KB-3-1,1.46 µM (active)
same,Potency,NIH3T3,5.17 µM (active)
CN(C)c1nc(NC2CCC(NCCc3ccc(Br)cc3OC(F)(F)F)CC2)nc2ccccc12 (stereo not given),Potency,KB-3-1,4.61 µM (active)
same,Potency,NIH3T3,4.11 µM (active)
C#CC[C@H](c1nc2cc(Cl)ccc2c(=O)n1Nc1ccccc1)N(CCCN)C(=O)c1cccc(Cl)c1F,Potency,KB-3-1,0.92 µM (active)
same,Potency,NIH3T3,10.3 µM (active)
Cc1oc2ccccc2c1CNC(=O)NCc1cccs1,max response,KB-3-1,-11.8% (inactive)
same,max response,NIH3T3,-4.16% (inactive)
Cc1cc(Nc2ccc(NC(=O)c3ccc(Nc4ccnc5ccccc45)cc3)cc2)nc(N)n1,Potency,KB-3-1,4.61 µM (active)
same,Potency,NIH3T3,18.4 µM (active)
O=C(c1cc2c(cc1F)OC(c1ccc(F)cc1)(c1ccc(Cl)cc1Cl)O2)N1CCOCC1 (stereo not given),Potency,KB-3-1,13 µM (active)
same,max response,NIH3T3,-3.07% (inactive)
CS(=O)(=O)c1ccc([C@H](CC2CCCC2)C(=O)Nc2nccs2)cc1,outcome,KB-3-1,inactive
same,max response,NIH3T3,-48.7% (inactive)
CC(=O)OC[C@@]12C(=O)C[C@@H](C)[C@]3(C[C@@H](c4ccoc4)O[C@H]3OC(C)=O)[C@H]1CCC[C@]21CO1,max response,KB-3-1,-1.02% (inactive)
same,max response,NIH3T3,3.02% (inactive)
Cc1cc(O)c(-c2ccc([C@@H](C)CN(C)C)cc2)c2c1[nH]c(=O)c1sccc12,Potency,KB-3-1,0.0461 µM (active)
same,Potency,NIH3T3,0.231 µM (active)
O=C(O)/C=C/c1ccc(O)c(O[C@@H]2O[C@H](CO)[C@@H](O)[C@H](O)[C@H]2O)c1,outcome,KB-3-1,inactive
same,max response,NIH3T3,4.37% (inactive)
FC(F)(F)c1ccc(Nc2nc(-c3c(C(F)(F)F)nc4ccccn34)cs2)cc1,Potency,KB-3-1,0.206 µM (active)
same,Potency,NIH3T3,1.3 µM (active)
CC(=O)O[C@@H]1C[C@H](O)[C@@]23CO[C@H](O)[C@]1(C)C2C[C@@H](O)[C@]1(C)C3C(=O)[C@H](OC(C)=O)[C@@]2(C)[C@H](c3ccoc3)C[C@H]3O[C@]321 (stereo not given in full),Potency,KB-3-1,0.137 µM (active)
same,Potency,NIH3T3,0.432 µM (active)
C=C1C(=O)O[C@@H]2C/C(C)=C\C(=O)/C=C(\C)[C@@H](OC(=O)/C(C)=C\C)[C@H](O)[C@@H]12,Potency,KB-3-1,11.4 µM (active)
same,Potency,NIH3T3,10.1 µM (active)
COc1cc2ncnc(Nc3ccc(O)cc3)c2cc1OC,max response,KB-3-1,3.01% (inactive)
same,max response,NIH3T3,2.24% (inactive)
C=CC1C(OC2OC(CO)C(O)C(O)C2O)OC=C2C(=O)N3C(C(=O)O)Cc4c([nH]c5ccccc45)C3CC21 (stereo not given),max response,KB-3-1,6.21% (inactive)
same,max response,NIH3T3,-3.8% (inactive)
CNC(=O)c1cccc(-c2ccc3c(N4CCOC[C@@H]4C)nc(N4CCOC[C@@H]4C)nc3n2)c1,Potency,KB-3-1,0.326 µM (active)
same,Potency,NIH3T3,1.3 µM (active)
CC(C)C(CO)Nc1nc(Nc2cc(N)cc(Cl)c2)c2ncn(C(C)C)c2n1 (stereo not given),Potency,KB-3-1,10.3 µM (active)
same,Potency,NIH3T3,3.66 µM (active)
N#Cc1c(Oc2ccc(F)c(NC(=O)Cc3cccc(C(F)(F)F)c3)c2)ccc2nc(NC(=O)C3CC3)sc12,Potency,KB-3-1,16.4 µM (active)
same,Potency,NIH3T3,1.46 µM (active)
CO[C@H]1/C=C/[C@@](C)(O)/C=C/C(=O)O[C@H](C)[C@@H](C)CC/C=C/1C,max response,KB-3-1,-8.74% (inactive)
same,Potency,NIH3T3,3.21 µM (active)
OC1CCC(Nc2ncc3nc(Nc4c(F)cc(F)cc4F)n([C@H]4CCOC4)c3n2)CC1 (stereo not given in full),outcome,KB-3-1,inactive
same,max response,NIH3T3,3.11% (inactive)
same,outcome,HEK293T,inactive
CN(C)CCCCC(=O)Nc1ccc(NC(=S)NC(=O)c2ccc(C(C)(C)C)cc2)cc1,Potency,KB-3-1,14.6 µM (active)
same,Potency,NIH3T3,7.31 µM (active)
C=C1OC2CC(C(=O)O)C=CC2NC1=O (stereo not given),max response,KB-3-1,3.04% (inactive)
same,max response,NIH3T3,0.0418% (inactive)
CCOC(=O)CCN(C(=O)c1ccc2c(c1)nc(CNc1ccc(C(=N)N)cc1)n2C)c1ccccn1,max response,KB-3-1,-6.67% (inactive)
same,max response,NIH3T3,-4.58% (inactive)
Cc1cc(=O)oc2c(C=O)c(O)ccc12,outcome,KB-3-1,inactive
same,max response,NIH3T3,-0.325% (inactive)
same,outcome,HEK293T,inactive
CC1(C)[C@@H](O)CC[C@]2(C)[C@H]3CC=C4[C@@H]5C[C@](C)(C(=O)O)CC[C@]5(C)CC[C@@]4(C)[C@]3(C)CC[C@@H]12,max response,KB-3-1,8.76% (inactive)
same,max response,NIH3T3,0.034% (inactive)
Nc1nc(-n2cc(C(=O)O)c(=O)c3cc(F)c(N4CC(O)C4)c(Cl)c32)c(F)cc1F,max response,KB-3-1,-18.7% (inactive)
same,max response,NIH3T3,2.73% (inactive)
same,outcome,HEK293T,inactive
CNC(=O)c1ccccc1Nc1nc(Nc2ccc3c(c2OC)CCCC(N2CCN(CCO)CC2)C3)ncc1Cl (stereo not given),Potency,KB-3-1,10.3 µM (active)
same,Potency,NIH3T3,9.2 µM (active)
same,Potency,HACAT,5.8 µM (active)
CC(=O)c1ccc(O[C@@H]2O[C@H](CO)[C@@H](O)[C@H](O)[C@H]2O)cc1,max response,KB-3-1,2.85% (inactive)
same,max response,NIH3T3,-22.7% (inactive)
COc1cc(O)c2c(c1)C1=CC(O)C(O)CC1(C)OC2=O (stereo not given),outcome,KB-3-1,inactive
same,max response,NIH3T3,-6.33% (inactive)
O=C(O)CC(=O)OC[C@H]1O[C@@H](Oc2ccc3c(c2)OC[C@H]2c4cc5c(cc4O[C@@H]32)OCO5)[C@H](O)[C@@H](O)[C@@H]1O,max response,KB-3-1,-2.44% (inactive)
same,max response,NIH3T3,-8.59% (inactive)
same,outcome,HEK293T,inactive [at 17.4 µM]
C[C@@H](Oc1cc(-n2cnc3ccc(OC4CCN(C)CC4)cc32)sc1C(N)=O)c1ccccc1C(F)(F)F,Potency,KB-3-1,0.0092 µM (active)
same,Potency,NIH3T3,5.8 µM (active)
Cn1c(=O)cc(N2CCCC(N)C2)n(Cc2cc(F)ccc2C#N)c1=O (stereo not given),max response,KB-3-1,-0.0728% (inactive)
same,max response,NIH3T3,-2.76% (inactive)
CC1(C)CCC2(C(=O)OC3OC(CO)C(O)C(O)C3O)CCC3(C)C(=CCC4C5(C)CCC(O)C(C)(C(=O)O)C5CCC43C)C2C1O (stereo not given),max response,KB-3-1,1.65% (inactive)
same,max response,NIH3T3,0.934% (inactive)
C/C=C(\C)C(=O)OCC1OC(OC2OC(COC(=O)/C(C)=C/C)C(OC3OC(CO)C(OC(=O)/C(C)=C/C)C(OC(=O)/C(C)=C/C)C3O)C(O)C2O)C(O)C(O)C1OC1OC(CO)C(OC(=O)/C(C)=C/C)C(OC(=O)/C(C)=C/C)C1O (stereo not given),max response,KB-3-1,-4.08% (inactive)
same,max response,NIH3T3,-26.7% (inactive)
CC(=O)OC12COC1CC(O)C1(C)C(=O)C(O)C3=C(C)C(OC(=O)C(O)C(NC(=O)OC(C)(C)C)c4ccccc4)CC(O)(C(OC(=O)c4ccccc4)C21)C3(C)C (stereo not given),Potency,KB-3-1,0.0018 µM (active)
same,Potency,NIH3T3,0.0164 µM (active)
NC(=O)c1cccc2cn(-c3ccc(C4CCCNC4)cc3)nc12 (stereo not given),max response,KB-3-1,-7.35% (inactive)
same,max response,NIH3T3,-14% (inactive)
C[C@@H]1O[C@@H](O[C@H]2[C@H](O[C@H]3[C@H](O[C@H]4CC[C@@]5(C)C(CC[C@]6(C)C5CC=C5[C@@H]7CC(C)(C)C[C@@H](O)[C@]7(C)CC[C@]56C)[C@@]4(C)CO)O[C@H](C(=O)O)[C@@H](O)[C@@H]3O)OC[C@H](O)[C@@H]2O)[C@H](O)[C@H](O)[C@H]1O (stereo not given in full),max response,KB-3-1,-1.37% (inactive)
same,max response,NIH3T3,-4.51% (inactive)
CC1(C)CC[C@]2(C(=O)O)CC[C@]3(C)C(=CCC4[C@@]5(C)C[C@@H](O)[C@H](O)C(C)(C)C5CC[C@]43C)C2C1 (stereo not given in full),outcome,KB-3-1,inactive
same,max response,NIH3T3,4.86% (inactive)
same,outcome,HEK293T,inactive [at 17.4 µM]
CCOc1cc(N2CCC(O)CC2)ccc1Nc1ncc2c(n1)N(C1CCCC1)CCC(=O)N2C,Potency,KB-3-1,7.31 µM (active)
same,Potency,NIH3T3,4.11 µM (active)
Cc1cc(-c2cc(O)ccc2Cl)cc2nnc(Nc3ccc(OCCN4CCCC4)cc3)nc12,Potency,KB-3-1,4.61 µM (active)
same,Potency,NIH3T3,11.6 µM (active)
Cc1[nH]nc(C(F)(F)F)c1Cc1sc2c(c1C(=O)N1C[C@](C)(O)CO1)c(=O)n(C)c(=O)n2C(C)C,max response,KB-3-1,1.3% (inactive)
same,Potency,NIH3T3,13 µM (active)
CCN1CCN(Cc2ccc(Nc3ncc(F)c(-c4cc(F)c5nc(C)n(C(C)C)c5c4)n3)nc2)CC1,Potency,KB-3-1,6.51 µM (active)
same,max response,NIH3T3,1.34% (inactive)
CC[C@H](CO)Nc1nc(NCc2ccc(-c3ccccn3)cc2)c2ncn(C(C)C)c2n1,Potency,KB-3-1,0.116 µM (active)
same,Potency,NIH3T3,0.517 µM (active)
N=c1nc2n(cc1F)C1OC(CO)C(O)C1O2 (stereo not given),max response,KB-3-1,-7.19% (inactive)
same,Potency,NIH3T3,2.06 µM (active)
C=C[C@H]1C(O[C@@H]2O[C@H](CO)[C@@H](O)[C@H](O)[C@H]2O)OC=C2C(=O)N3CCc4c([nH]c5ccccc45)C3CC21 (stereo not given in full),outcome,KB-3-1,inactive
same,max response,NIH3T3,2.27% (inactive)
same,outcome,HEK293T,inactive [at 17.4 µM]
c1cn2cc(-c3ccc4cn[nH]c4c3)nc(Nc3ccc(N4CCOCC4)cc3)c2n1,max response,KB-3-1,3.1% (inactive)
same,max response,NIH3T3,-11.5% (inactive)
CN(C)CCn1cc(S(=O)(=O)c2cccc(F)c2)c2cccnc21,max response,KB-3-1,1.25% (inactive)
same,max response,NIH3T3,-4.92% (inactive)
same,outcome,HEK293T,inactive

# Reference: PubChem BioAssay (NCATS)
